# Experimental data as given in the supplement of paper PMC6555819.
# Tested on: VDR:RXRa (NR concentration 270 nM, RXRa partner concentration 90 nM)
# Assay: PBM binding z-score (relative to random genomic background probes); higher = stronger binding; sequences stand for … in GC…GCGATTGACAGCGTAGAATGAAGG
# Method: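 Protein-binding microarray (Agilent 4x180K custom design, double-stranded 60-nt probes: 5' GC cap, 34-nt variable region, 24-nt constant primer region; full probe sequence given). Purified or IVT nuclear receptor:RXRα heterodimers (3:1 NR:RXRα, mostly 270:90 nM) or homodimers were incubated for 1 h in PBS with 2% milk and no ligand, then detected with Alexa488 antibodies. Fluorescence from o1-orientation probes (~5 replicates averaged) was converted to z-scores against 500 random hg19 background probes. Variable regions are seed direct-repeat (DR0–DR5) sites, all their single-nucleotide variants and half-site ablations.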
row,Sequence,PBM binding z-score
1,CCTAGTTGGTCGAGGTCACACACGCTATAGGTAC,4.8
2,AGAACGAGGGCGATGAGTTGATAGCACGGGTGGC,3.12
3,CGTCAAAGTTCAAGATAACGTAACAGAAAGCAGC,3.2
4,CGAACTAGGCCATTGACAGGACAGTGAATAGTAA,-0.259
5,CAAACTCGGTCACAGAGGTCAAAGTCCGTGCGTA,7.57
6,ATATGTAGGTTGGCTGGGGTCATTCAGACTAGGC,5.67
7,AGAAAGAGGTTACCAAAGATCAGGGAAACGCTTG,1.3
8,ATACCAAGGTGAACGTGAGGTCGTTGATACTAAC,4.41
9,TCTATTAGTTGATTAGGGCAAACGAAACAGCGGA,0.637
10,TCATATAGGTAAACTGGTGAAAGTCCGTAAGTTA,0.597
11,GATACAGGGTCATGGCCAGAGTACGCGTATTGAT,4.83
12,CGTCCAAGGTCAAAGTCAGTGAAAGAGACTCGAA,3.77
13,TCATATAGGTAAACAGGTGAAGGTCCGTAAGTTA,0.989
14,ATCGAAAAGTCGAGGTGAGTATAGAGAAAGGGAA,-0.237
15,ACAGACAGGAGAGTGAAGGTAACTCAGCTGGACG,-0.068
16,CCTCGGTGGACAACAGGAGGTCAGAGCTGCCAGA,1.07
17,GTGACTGGGGCATCAGCAGGTTACCATAACTTAA,0.163
18,ATCTGTAGGTTACATCCGGGTCATTCAGGCTATG,4.16
19,AGTCAAAGCTCAGGACGAGGTAACGTAAAGCACG,-0.317
20,CAAACTAGGTCACAGAGGTCAAAGCCCGTGCGTA,7.81

row,Sequence,PBM binding z-score
1,TCTTGTAGATCAGCAGGTTAAGAAGGCTGGCCAA,0.724
2,CATCCAAGGTCAGCAGGTCAGTGAAAGCGACGTG,4.18
3,TGTCAAAGTTCAAAGGTATCGTAAGTATCCACAC,4.75
4,GTAACGAGGGCATTCGAGTTGATAGCATGGCGAT,3.62
5,ACTAGCAGGCCAAGGGTCCCTCAAGATTAGTCCG,-0.454
6,CCTTACGGGTCACTCCAGATTATAGCATCGGAGT,2.72
7,GTACCAAGGTGAATAGGTCCTTGATGAGTAGGCG,0.968
8,CCTAGCAGGCCAGGGTCACTCGAGCATTTCGCTT,2.54
9,CCGACTGGGGCTGAAAGGTTACCATACCATCCGG,0.343
10,CCTAGGTGGTCAGGAGGTCACACACCGGATATGA,3.76
11,ACTACTAGTTGACTTAGGGCAACCGATACGACGC,0.191
12,CGTCCAAGGTCATAGGAGGTCAGTTAAGACAGAT,6.3
13,CGTCCAAGATCAAAGGTCAGTGAAGAGATGACGG,3.08
14,CAAACTACGTCACAGAGGTCAAAGTCCGTGCGTA,5.85
15,TCGGCTAGGTCAACGATGGTCAGCTAATCTGCTA,1.73
16,CAAACTAGGTCATGGTCAAAGTCGGTTTGTGCCA,2.18
17,CCTAGCAGGCCAGGGTCACTCACGCATTTCGCTT,2.3
18,TCTGCAAGGTCAACGATGGTCAGCTAATCTGCTA,4.53
19,ATTGAAAGGTCGTGAGGTGAGTATACAGAAAGGC,3.71
20,CGAACTAGGTCATTAACAGGACAGTGAATAGTAA,1.77
